Percent Effect data for 39 molecules are collected here from ChEMBL document CHEMBL3988442, “University of Dundee, Small-Polar-MMV Screening Library” (2021).

The assay deals with AMP-activated protein kinase, AMPK (Homo sapiens) (UniProt P54646+O43741+P54619+Q9UGJ0+Q9Y478+Q13131+Q9UGI9). Briefly: AMP-dependent Kinase enzyme assay. An in vitro enzyme assay that detects ADP turnover that is directly proportional to AMPK activity. This uses naive AMPK that is activated during the assay with MK-8722. The assay is classed as functional. Details: scale not given: direction of the effect not stated beside the values. As to conditions: 30 µM.
As for `COc1ccccc1OC1CCN(C(=O)c2cnc(C)s2)CC1`, the Percent Effect is 3.19%.

As to `Cc1cc(C)n(-c2cccc(NC(=O)N3CCC[C@@H]3CO)c2)n1`, the Percent Effect is -5.07%. Then `CN1CCN(C)C(CNc2c(C#N)cnc3ccc(Cl)cc23)C1` (centres undefined), with 8.02%. Then `COc1ccccc1CN1CCC(c2nccc(C)n2)C1` (centres undefined), with -3.97%; and `Cc1cc(CN2CCC(C3CCN(CCc4ccccc4)CC3)C2)[nH]n1` (centres undefined), with -4.05%. Consider `CN1CCN(CCCOc2ccccc2CN2C[C@H]3CC[C@H]2C3)CC1`, for which the Percent Effect was -5.02%. `O=C(c1ccccc1F)N1CCCC1Cn1c(=O)oc2ccccc21` (centres undefined): the Percent Effect was 10.9%.

For the molecule `Cc1ccc(-c2nc(CC3CCN(C)CC3)no2)cc1N1CCNC1=O`, the Percent Effect stood at 11.1%. With `COc1cc2c(cc1CNCc1cccnc1-n1cccn1)OC(C)C2` (centres undefined), the Percent Effect came to 5.16%. As to `O=C1NCCCCC1NC(=O)N1CCCc2ccccc21` (centres undefined), the Percent Effect was -0.938%.

With `CN1CCC(Cc2cnc(CNC(=O)Cc3cccc(F)c3)cn2)CC1`, the Percent Effect worked out at 3.91%. Then `CC(CNC(=O)c1c[nH]nn1)Oc1ccc(Cl)cc1` (centres undefined), with 3.24%.

With `O=C(C1CC(c2ccccc2)=NO1)N1CCCCc2ccccc21` (centres undefined), the Percent Effect was 4.65%. On to `CCc1ccsc1C(=O)NC(C#N)CC(C)C` (centres undefined), for which the Percent Effect was -7.05%. Then `CCc1cc(=O)[nH]c(-c2ccc(NCCC(C)O)nc2)n1` (centres undefined), with -6.17%; and `CC(C)(C)C(NC(=O)CCCS(C)(=O)=O)c1ccc(F)cc1F` (centres undefined), with 7.18%.

`CCCn1ncc(C(=O)N2CCCC(OCc3ccccn3)C2)c1C` (centres undefined): the Percent Effect is -1.18%. Then `O=C(NCCC1CN(C2CCCC2)CCO1)c1cc(=O)[nH]c(=O)[nH]1` (centres undefined), with -0.888%; and `COC(=O)CSCc1nc(-c2ccc(Cl)cc2)no1`, with -4.75%. As for `CCN(CC)C(=O)CN1CCCC1C(=O)N(C)C` (centres undefined), the Percent Effect is -2.41%. For the molecule `Cc1ccnc(C2COCCN2C)n1` (centres undefined), the Percent Effect worked out at 26%. On to `COc1ccc2c(c1)CCCC2CC(=O)NCC(=O)O` (centres undefined), for which the Percent Effect is 3.73%. For the molecule `Cc1cc(NC(=O)Cn2ccc(=O)c3ccccc32)[nH]n1`, the Percent Effect was -3.42%. Regarding `O=C(Cc1c[nH]c(=O)[nH]c1=O)N1CCCCC1CCc1ccccc1` (centres undefined), the Percent Effect is -1.5%.

For `O=C(c1cnc2ccccn12)N1CCCC(c2ccn[nH]2)C1` (centres undefined), the Percent Effect came out at 7.56%. For the molecule `CSCCC1c2nc[nH]c2CCN1Cc1[nH]c2ccc(F)cc2c1C` (centres undefined), the Percent Effect is 2.26%.

Consider `c1nn(C2CCCCC2)cc1-c1cncn1CCCN1CCCCC1`, for which the Percent Effect is 1.56%. For `CCCN(CCC)C(=O)CN1CCCC1C(=O)N(C)C` (centres undefined), the Percent Effect is -3.78%. Then `CCc1cc(NCCCc2nc(C)no2)nc(-c2ccncc2)n1`, with -1.39%; and `Cc1noc(C)c1CCCNC(=O)Nc1ccc2c(c1)CC(=O)N2`, with 33.6%; and `CCC1(CC)CC(=O)N(CC(O)c2ccc(F)cc2)C1=O` (centres undefined), with 8.69%. Then `COc1nccc(N2CC[C@@H](N3CCCCCC3)[C@H](O)C2)c1C#N`, with -1.86%; and `CCOCCN1CCN(c2ncccc2C#N)CC1CC` (centres undefined), with 4.43%; and `Cc1cc(C(=O)NC(C)CC(=O)c2ccco2)[nH]n1` (centres undefined), with 2.92%. Regarding `Cc1ccc(C(=O)NCCC2CCN(C)CC2)cc1N(C)S(C)(=O)=O`, the Percent Effect was -4.15%. On to `CC(C)n1ccnc1C1CCN(c2nccc(C(F)(F)F)n2)CC1`, for which the Percent Effect came to 15.9%. In the case of `CCc1nc(CN(C)C(=O)CSC)no1`, the Percent Effect was 1.82%. Under `COc1ccccc1NC(=O)c1cnc(C2CCN(C(C)=O)C2)nc1C` (centres undefined) stands 5.26%.

For `CCc1cc(N2CCC(NCCc3nc(C)c(C)s3)CC2)nc(C)n1`, the Percent Effect was 4.15%.
